Results reported in PubChem BioAssay AID940 (Emory University Molecular Libraries Screening Center, 2007).
“And” between values parts separate entries of the source, which are not always exact repeats. Equal values may be shown once. About 2,200 (0.85%) of roughly 260,000 compounds were called active.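 How the source made its calls: active means compounds whose cAMP rise, as percent of the full-agonist control response, exceeds 60; inactive means the rest.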 This excerpt belongs to a sample that is enriched for actives. The source holds several records for some structures; these can differ, active in one and inactive in another.

Target: Prostaglandin E2 receptor EP2 subtype (Homo sapiens) (UniProt P43116)
Sequence (P43116 whole entry, looked up): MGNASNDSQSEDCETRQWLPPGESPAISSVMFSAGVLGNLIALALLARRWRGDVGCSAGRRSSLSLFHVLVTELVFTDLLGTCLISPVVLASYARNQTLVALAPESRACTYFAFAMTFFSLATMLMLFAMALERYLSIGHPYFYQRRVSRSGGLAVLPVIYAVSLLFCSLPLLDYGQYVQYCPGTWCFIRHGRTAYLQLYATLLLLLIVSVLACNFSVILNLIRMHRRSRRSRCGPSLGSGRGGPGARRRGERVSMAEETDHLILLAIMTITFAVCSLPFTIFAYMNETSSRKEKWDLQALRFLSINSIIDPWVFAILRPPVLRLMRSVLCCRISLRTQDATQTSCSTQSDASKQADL
Experiment: modulation of human EP2 prostaglandin signaling – cell-based, HTRF cAMP, PGE2 stimulation, primary screen (AID 940);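 further: rat C6 glioma line stably carrying human EP2 under a CMV promoter; the protocol text gives 20 µM as final concentration; 100% = response of wells given 1 µM PGE2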
Settings: EP2-expressing cells, cAMP HTRF FRET, PGE2 co-stimulation; at 25 µM; stronger effect = higher value

Structure (SMILES)	induction
O=C(CN1C2CCC1CC(O)(c1ccco1)C2)NCc1ccccc1 (stereo not given)	-18.4% (inactive)
N#CC1=C(N)Oc2c(c(=O)oc3ccccc23)C1c1cc2c(cc1Cl)OCO2 (stereo not given)	0.48% (inactive)
O=C1CCCN1C(=O)c1cc(Cl)cc(Cl)c1	-0.43% (inactive)
C=CCc1cc(CN2C3CCC2CC(O)(c2nccn2C)C3)cc(OCC)c1O (stereo not given)	-31.8% (inactive)
O=C(CN1C2CCC1CC(O)(c1ccccn1)C2)N1c2ccccc2Sc2ccccc21 (stereo not given)	8.29% (inactive)
C[N+]1(C)CCOC(O)(c2ccc(-c3ccc(C4(O)C[N+](C)(C)CCO4)cc3)cc2)C1 (stereo not given)	27.6% (inactive) and 76.2% (active)
Cc1cccc2cc(CN(Cc3ccco3)C3(c4nnnn4C4CCCC4)CCCCC3)c(=O)[nH]c12	24.8% (inactive)
CC(c1ccccc1)(c1ccccc1)c1ccncc1	61.2% (active)
OC12CCCCC1CN(Cc1ccnc3ccccc13)CC2 (stereo not given)	-29.6% (inactive)
COc1ccccc1/C=C/CN1C2CCC1CC(O)(c1ccccc1F)C2 (stereo not given)	-60.2% (inactive)
